Reference: PubChem BioAssay (NCI)
This is part of a sample that, as a whole, favours compounds with a hit. Of some 83,000 tested, about 20% had one in any assay.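 Assay: single dose, 48 h. Readout: percent growth (0 = no net growth; negative = cell death). Active: <10.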 Values without a mark were called inactive. The source made the active and inactive calls.

Each compound was assayed on RXF 393 renal (assay: NCI-60 one-dose screen, 48 h (100 = growth as untreated, 0 = no growth, -100 = all killed)). Settings: 10 µM unless noted.

Compound | growth
COc1cc(CCC[P+](c2ccccc2)(c2ccccc2)c2ccccc2)cc2c1OCO2 | 76.3%
CCCCc1ccc(Nc2ccc(Nc3ccc(CCCC)cc3S(=O)(=O)O)c3c2C(=O)c2ccccc2C3=O)c(S(=O)(=O)O)c1 | 95%
COc1ccc2occ(C3=C(c4c[nH]c5ccccc45)C(=O)N(O)C3=O)c2c1 | 107%
CC1(C)OC2C(CO[Si](C)(C)C(C)(C)C)OC(n3c(I)c(C#C[Si](C)(C)C)c(=O)[nH]c3=O)C2O1 (stereo not drawn) | -32.9% (active)
Cc1ccc(S(=O)(=O)NCC[C@@H]2C[C@H]2c2cc3ccccc3s2)cc1 | 103%
NC[C@H](O)c1ccc(O)c(O)c1 | 117%
C=C(C)[C@@H]1CC[C@]2(C(=O)NC3CCCCC3)CC[C@]3(C)[C@H](CC[C@@H]4[C@@]5(C)CCC(=O)C(C)(C)[C@@H]5CC[C@]43C)[C@@H]12 | 98.3%
N=C1CCC(=N)c2c1c(O)c1ccccc1c2O | 79.6%
COC(=O)[C@]12CC[C@@H](C)[C@H](C)[C@@H]1C1=CC[C@@H]3[C@@]4(C)C(C=O)=C[C@@](C)(COC(C)=O)[C@@H]4C(=O)C[C@@]3(C)[C@]1(C)CC2 | 55.8%
COc1cc(/C=N/Nc2ncc(-c3cc4cc5c(cc4o3)OCO5)s2)cc(OC)c1OC | 66.3%
OC(c1cccc(-n2ccc(C(F)(F)F)n2)c1)c1cnccc1NC1CCCCCC1 (stereo not drawn) | 14.2%
COc1ccc(-c2[nH]c(=S)n(C(CC3(C)NCC(=O)N3n3c(-c4ccccc4)cc(C)nc3=S)c3ccc(OC)cc3)c(=O)c2Br)cc1 (stereo not drawn) | 65.5%
Cc1ccc(Cl)c(NS(=O)(=O)c2ccc(-c3cnc(C4CC4)o3)cc2)c1 | 9.98% (active)
O=C(NC(Cc1nnc2n(Cc3ccccc3)c(=O)c3c4c(sc3n12)CCCC4)c1ccc(Cl)cc1)c1ccccc1 (stereo not drawn) | 34.3%
Cc1c(O)cc(-c2cnc(N/N=C\c3ccc(Cl)cc3)s2)c(O)c1C | 81.3%
CCN(CC)CCn1nc2c3c(cccc3c1=O)-c1ccccc1-2 | 24.2%
Fc1c[c-]c(-c2ccccn2)c(F)c1.[CH3-].[Pt+2].c1ccc(P(C[PH+](c2ccccc2)c2ccccc2)c2ccccc2)cc1 | -82.3% (active)
CCN1C(=O)N(CC)C2Nn3c(s/c(=C\c4cccc([N+](=O)[O-])c4)c3=O)=NC21 (stereo not drawn) | 25.4%
N#C/C(=C/C=C/c1cccc(Cl)c1)S(=O)c1ccccc1 (stereo not drawn) | -87.6% (active)
Oc1c(CN2CCCC2)cc(COCc2ccc(Br)cc2)c2cccnc12 | 20%
O=C(CCCCCCN1CC(=O)N2[C@@H](c3ccccc3Cl)c3[nH]c4ccccc4c3C[C@H]2C1=O)NO | 61.3%
COc1ccc(C2CC(c3cccc(OC)c3)=NN2C(=O)c2cc(OC)c(OC)c(OC)c2)cc1 (stereo not drawn) | 23.4%
CCc1c2c(nc3ccc(OC(=O)OCc4ccc(B5OC(C)(C)C(C)(C)O5)cc4)cc13)-c1cc3c(c(=O)n1C2)COC(=O)[C@]3(O)CC | -64.7% (active)
